The source of these data is PubChem BioAssay AID1851 (National Center for Advancing Translational Sciences (NCATS), 2009).

SMILES strings stand for the structures. The whole screen tested about 16,000 compounds, of which about 5,800 (36%) were called active. Not shown: some 23% with an inconclusive outcome. Calls follow the shape of the dose curve; as a rule, active = well fitted curve in the direction sought with a large enough effect; inconclusive = small, poorly fitted or top-dose-only effect, or effect the other way; inactive = no such curve, though single readings can be large or run the other way. The list shows a part of the results.
% is scaled to controls: 0 for no effect and ±100 for the full control effect.

For the test, the target named is Cytochrome P450 2C19 (Homo sapiens) (UniProt P33261). Put plainly: Cytochrome panel assay with activity outcomes. To be noted: recombinant CYP, pro-luciferin dealkylation, luminescence, p450-cyp2c19; series mostly up to 57.1 µM; activity, negative = inhibition: at the top concentration.
Cytochrome P450 2C19 (Homo sapiens), sequence (P33261 whole entry, looked up): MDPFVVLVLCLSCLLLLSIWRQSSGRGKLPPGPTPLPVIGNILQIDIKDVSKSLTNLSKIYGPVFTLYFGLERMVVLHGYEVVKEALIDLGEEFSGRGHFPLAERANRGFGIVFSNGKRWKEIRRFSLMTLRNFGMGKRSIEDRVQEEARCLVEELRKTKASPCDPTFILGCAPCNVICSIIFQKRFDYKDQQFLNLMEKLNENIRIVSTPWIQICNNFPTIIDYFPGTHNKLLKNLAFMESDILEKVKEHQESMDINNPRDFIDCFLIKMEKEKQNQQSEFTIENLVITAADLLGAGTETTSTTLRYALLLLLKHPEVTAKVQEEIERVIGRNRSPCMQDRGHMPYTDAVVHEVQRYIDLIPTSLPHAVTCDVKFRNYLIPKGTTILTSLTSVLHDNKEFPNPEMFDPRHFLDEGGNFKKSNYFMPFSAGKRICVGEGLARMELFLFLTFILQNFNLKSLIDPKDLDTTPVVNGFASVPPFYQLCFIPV
Regarding `CCCCCC(=O)N1CCCC(c2nc(-c3ccc(OC)cc3)no2)C1` (stereo not drawn), the AC50 is 7.08 µM (active).

As to `O=C(O)c1cc(N=Cc2ccccc2O)cc(C(=O)O)c1`, the “activity, negative = inhibition” value was 8.41% [at 11.4 µM] (inactive).

As for `CC(C)=CCC/C(C)=C/CO/N=C1/C[C@@H](O)[C@@H](O)[C@@H]2[C@@H]3C(=O)N(C[C@@H]4CCCO4)C(=O)[C@H]3CC[C@H]12`, the activity, negative = inhibition was -12% [at 11.4 µM] (inactive). Turning to `Cc1ccc(Sc2nc(C)cc(C)c2S(C)(=O)=O)cc1`, the AC50 was 3.16 µM (active).

For the compound `CCOc1ccccc1Nc1nc(-c2sc(NC(=O)c3ccccc3)nc2C)cs1`, the AC50 is 3.16 µM (active). Consider `O=C(CSc1ncnc2nc[nH]c12)c1ccccc1`, for which the activity, negative = inhibition is 6.64% [at 11.4 µM] (inactive). For the compound `CCCN(CCC)CCCNC(=O)CS(=O)Cc1nc(-c2ccc(OC)c(OC)c2)oc1C` (stereo not drawn), the “activity, negative = inhibition” value was -24.7% (inactive).

Turning to `CCCCCCN(CCCCCC)C(=O)Cc1c(-c2ccc(F)cc2)[nH]c2ccccc12`, the AC50 is 3.98 µM (active). On to `O=S1(=O)C=C(N2CCOCC2)c2ccccc21`, for which the “activity, negative = inhibition” value was -30.9% (inactive). The same measure, in the same setting: the same measure for `CN(C)c1ncnc2c1ncn2CCn1cnc2c(N(C)C)ncnc21`: 27.8% [at 11.4 µM] (inactive). Regarding `Cc1cc2c(c(=O)o1)[C@@H](O)[C@H]1O[C@@H]1C2=O`, the activity, negative = inhibition was -1.32% [at 11.4 µM] (inactive).

Take `C/C(CCN1CCCCc2nc(C)c(C)cc21)=N\O[C@@H](C)CN1CCCc2nc(C)c(C)cc21`: the activity, negative = inhibition is 25.7% [at 11.4 µM] (inactive). For `O=C(/C=C/c1ccco1)Nc1ccc(Oc2ccccc2)cc1`, the AC50 was 5.01 µM (active). As for `C/C(CC(=O)NCc1ccco1)=N\NC(=O)Cc1ccccc1`, the “activity, negative = inhibition” value is -5.7% (inactive). For `O=C(O)c1cc2ccccc2c(S(=O)(=O)O)c1O`, the activity, negative = inhibition is 23.2% [at 11.4 µM] (inactive). Turning to `Cc1cc2ccccn2c1C(=O)c1nc(N2CCOCC2)ncc1Cl`, the AC50 is 7.94 µM (active).

Take `OC[C@@H]1O[C@H](n2cnc3c(/C=C(\O)c4ccccc4)ncnc32)[C@H](O)[C@@H]1O`: the activity, negative = inhibition is 34% [at 11.4 µM] (inactive). As to `COc1ccc(C(=O)OC(C)CN2CCN(C)CC2)cc1OC` (stereo not drawn), the “activity, negative = inhibition” value was -16.7% (inactive). The same measure, in the same setting: the same measure for `COc1ccc(NC(=O)N2CC3(CCN(C(=O)c4ccco4)CC3)C2)cc1`: -32.6% (inactive). Regarding `Cc1ccc(SCCNC(=S)Nc2ccc(C)c(C)c2)cc1`, the AC50 was 3.16 µM (active).

As to `CC(=O)Nc1ccc(N2CCCCC2)c(C(=O)Nc2cccc(C)c2)c1`, the AC50 was 20 µM (active). For the compound `CCOC(=O)C1C(=O)C=C(/C=C/c2ccccc2)CC1c1ccc(Cl)cc1` (stereo not drawn), the AC50 is 8.91 µM (active).

As for `Cc1sc2ccccc2[n+]1CCC(C)S(=O)(=O)[O-]` (stereo not drawn), the “activity, negative = inhibition” value is -14.6% (inactive). Still for that read-out and setting: the same measure for `COc1cccc(-c2cncnc2NCCN2CCOCC2)c1`: -44.4% (inactive); for `COc1cccc(Nc2ncc3nc(C)c(=O)n(C4CC4)c3n2)c1`: -10.3% (inactive). The same measure, in the same setting: the same measure for `CCN(CC)S(=O)(=O)c1cc(C(=O)Nc2ccccc2C(=O)O)ccc1OC`: -24.1% (inactive). Take `O=[N+]([O-])c1ccc(CSc2ncnc3c2ncn3[C@@H]2O[C@@H](CO)[C@@H](O)[C@H]2O)cc1`: the “activity, negative = inhibition” value is 33.6% (inactive). Same read-out and setting: the same measure for `Cc1noc(C)c1C(=O)N1CCC2(CCCN(c3ccncc3)C2)CC1`: 20% (inactive). `CC(NC(=O)CN1CCCC1)C12CC3CC(CC(C3)C1)C2` (stereo not drawn): the AC50 is 15.8 µM (active). In the case of `N#Cc1ccc(C(=O)Nc2ccc(N3CCN(C(=O)c4ccco4)CC3)cc2)c(F)c1`, the “activity, negative = inhibition” value was 32.4% (inactive). Same read-out and setting: the same measure for `O=C1CCCC=C1[C@@H](O)COCc1ccccc1`: -32.2% [at 11.4 µM] (inactive); for `CC(=O)NCCNc1ccnc(-c2ccccc2C(F)(F)F)n1`: -32.5% (inactive). `CN(C)c1ccc(-c2nc(-n3ccnc3)c3ccccc3n2)cc1`: the AC50 was 2.51 µM (active).

For the compound `O=C(c1ccccc1)c1ccc(OCCn2cnc3ccccc3c2=O)cc1`, the AC50 was 1.58 µM (active).

For the compound `CSc1nc(C)cc(Nc2ccc(O)c(CN3CCOCC3)c2)n1`, the activity, negative = inhibition is 52.5% [at 11.4 µM] (inactive). Take `Cc1nn(-c2ccccc2)c(N2CCCCC2)c1/C=N/O`: the “activity, negative = inhibition” value was -13.2% (inactive). Consider `C=CC(=O)NC(NC(=O)C=C)c1ccc(Br)cc1`, for which the half-maximal activity concentration (AC50) is 15.8 µM (active).

In the case of `CCOC(=O)CNC(=O)c1cccnc1`, the “activity, negative = inhibition” value was -3.68% (inactive). For the compound `Cc1cccc(C(=O)O)c1C[C@H]1NCC[C@H]2c3ccccc3N[C@@H]12`, the activity, negative = inhibition is 3.69% [at 11.4 µM] (inactive). As for `O=C1c2cccc3c(Cl)ccc(c23)C(=O)N1O`, the “activity, negative = inhibition” value is -13.7% (inactive). The same measure, in the same setting: the same measure for `COc1ccccc1CN1CCC2(CCNCC2)CC1`: -22.3% (inactive). The same measure, in the same setting: the same measure for `CCCS(=O)(=O)N1CCCC(C(=O)NCCN2CCC(Cc3ccccc3)CC2)C1` (stereo not drawn): -20.6% (inactive); for `COc1ccc(NC2=NC(=S)N(c3ccc(C)cc3)C23CCCCC3)cc1`: 14.7% (inactive). Turning to `CS(=O)(=O)Nc1cccc(-c2nc(Nc3ccncc3)c3ccccc3n2)c1`, the AC50 is 5.01 µM (active). For `C/C(CCN1CCCCc2nc(C)c(C)cc21)=N\O[C@@H](C)CN1CCCCc2nc(C)c(C)cc21`, the activity, negative = inhibition is 42.7% [at 11.4 µM] (inactive). In the case of `CCOC(=O)c1ccc(N/C(=N\S(=O)(=O)c2ccccc2C)c2ccccc2)cc1`, the AC50 is 7.94 µM (active). As to `Cc1nn(C(C)C(=O)Nc2sc3c(c2C#N)CCCC3)c(C)c1[N+](=O)[O-]` (stereo not drawn), the AC50 was 10 µM (active). Same read-out and setting: the same measure for `Cn1c(-c2sc(=S)n(-c3ccccc3)c2N)nc2ccccc21`: 1.41 µM (active). Take `CS(=O)(=O)Nc1cccc(-c2nc(N3CCNCC3)c3ccccc3n2)c1`: the “activity, negative = inhibition” value is -31.6% (inactive). The same measure, in the same setting: the same measure for `O=C(N/N=C1/C[C@@H](O)[C@@H](O)[C@@H]2[C@@H]3C(=O)N(Cc4ccccc4)C(=O)[C@H]3CC[C@H]12)OCc1ccccc1`: 0.945% [at 11.4 µM] (inactive).

Turning to `O=C(Cn1cnc2ccccc2c1=O)Nc1nnc(SCc2ccccc2)s1`, the AC50 is 15.8 µM (active). As for `COc1ccc(-n2c(=O)c(-c3cccs3)nc3cncnc32)cc1`, the AC50 was 15.8 µM (active). Same read-out and setting: the same measure for `CCCn1c2c(c(O)c(C(=O)NCc3ccccc3)c1=O)CCCC2`: 17.8 µM (active). `CCOc1cc(CNCCCN2CCOCC2)cc(Br)c1OCC(=O)Nc1cccc(C(F)(F)F)c1`: the “activity, negative = inhibition” value is -58.3% (inactive). In the case of `CCOC(=O)C(C)Sc1nnc(CNC(=O)c2ccc(OC)cc2)n1C1CCCCC1` (stereo not drawn), the AC50 was 5.01 µM (active).

For the compound `CCC1CC(CSc2ncn[nH]2)OC1=O` (stereo not drawn), the “activity, negative = inhibition” value is -38% (inactive).

For `C[C@H]1/C=C\CC(=O)OC[C@H](C)C(=O)N2CCC[C@@H]2C(=O)OC1`, the “activity, negative = inhibition” value is -9.53% [at 11.4 µM] (inactive).

`COc1ccc(CCN2C(=NC(=O)CCC(=O)O)SC3CS(=O)(=O)CC32)cc1` (stereo not drawn): the AC50 is 14.1 µM (active). The same measure, in the same setting: the same measure for `COc1ccc(CNc2ncncc2-c2ccc(C(=O)N(C)C)cc2)c(OC)c1`: 15.8 µM (active).

On to `COc1cc(OC)cc(C(=O)NC(=S)Nc2ccc(Cl)c(C(=O)O)c2)c1`, for which the “activity, negative = inhibition” value is -28.3% (inactive). Consider `Cn1c(=O)c(-c2cc(F)cc(F)c2)nc2cnc(Oc3ccccc3)nc21`, for which the “activity, negative = inhibition” value was -42.9% (inactive). In the case of `CN1CCN(c2ncnc3ccc(-c4ccccc4Cl)cc23)CC1`, the AC50 is 3.98 µM (active). For the compound `CC1CCCCN1c1nc(-c2ccncc2)nc2ccccc12` (stereo not drawn), the AC50 is 0.355 µM (active). Turning to `N#Cc1cccc(-c2nc(Nc3ccncc3)c3ccccc3n2)c1`, the “activity, negative = inhibition” value was -18.2% (inactive). On the same count and under the same terms, the same measure for `CC(=O)OC[C@@H]1O[C@@H](O/N=C2/C[C@@H](O)[C@@H](O)[C@@H]3[C@@H]4C(=O)N(C(C)(C)C)C(=O)[C@H]4CC[C@@H]23)[C@H](OC(C)=O)[C@H](OC(C)=O)[C@@H]1OC(C)=O`: 11.3% [at 11.4 µM] (inactive). Turning to `COc1cccc(-c2nc(NC3CCNCC3)c3ccccc3n2)c1`, the “activity, negative = inhibition” value was 8.48% (inactive). As for `Cc1ccc(-n2ncc(N(C)C)c(Cl)c2=O)cc1`, the “activity, negative = inhibition” value was -22.8% (inactive). With `Cc1ccc(NC(=O)c2sccc2SCc2cccc(C(F)(F)F)c2)cc1`, the AC50 is 0.631 µM (active). In the case of `Cc1nn(S(=O)(=O)c2cccs2)c(C)c1Sc1ccc([N+](=O)[O-])cc1`, the concentration at half-maximal activity (AC50) is 0.562 µM (active). With `C#CCn1c(S(=O)(=O)Cc2ccc(OC)cc2)nc(-c2ccccc2)c1-c1ccccc1`, the AC50 is 2.24 µM (active).

On to `Cc1cc2ccccn2c1C(=O)c1ccc(Cl)cc1`, for which the AC50 is 1.26 µM (active). `COc1ccccc1N1CCN(CCCCNC(=O)c2ccc3ccccc3c2)CC1`: the AC50 result was “inactive”.

In the case of `Cc1nn(C(C)(C)C)c(OC(=O)c2ccco2)c1Sc1ccccc1`, the AC50 is 7.08 µM (active). Take `O=C(NC(NC(=S)Nc1cc(Cl)ccc1Cl)C(Cl)(Cl)Cl)c1ccco1` (stereo not drawn): the AC50 was 1.58 µM (active). With `Cc1nc(SCC(=O)NCCc2ccccc2)c2oc3ccccc3c2n1`, the AC50 is 0.178 µM (active). Turning to `CC(C)(CO)N1CCN(C(=S)Nc2ccccc2)CC1`, the “activity, negative = inhibition” value is 4.38% [at 11.4 µM] (inactive). As for `CCC1(C)Cc2c(sc3nnn(CC(=O)Nc4ccc(C)cc4)c(=O)c23)CO1` (stereo not drawn), the AC50 is 10 µM (active). Turning to `CC12COC3(C(=O)Nc4nccs4)CC1CCC32C` (stereo not drawn), the AC50 was 2.24 µM (active). The same measure, in the same setting: the same measure for `CC(C)(C)c1cc2cccnc2n1Cc1ccccc1`: 10 µM (active).

On to `O=C(c1cc2sccc2n1Cc1ccccc1)N1CCN(c2nc3ccccc3s2)CC1`, for which the AC50 is 2.24 µM (active). With `COc1ccc(NC(=O)CCSc2cc(C)c3ccccc3n2)cc1`, the AC50 is 7.94 µM (active). On the same count and under the same terms, the same measure for `Clc1ccc(Cc2nc(-c3cccnc3)no2)cc1`: 1.78 µM (active).

`S=C1SCN(CCN2CCOCC2)CN1Cc1ccccc1`: the AC50 was 10 µM (active). As to `C[C@H](O/N=C1/[C@H]2O[C@@H]2[C@@H](O)[C@H]2[C@H]1CCn1c(=O)n(-c3ccccc3)c(=O)n12)c1cn([C@H]2COC[C@H]2O)nn1`, the “activity, negative = inhibition” value was 42.5% [at 11.4 µM] (inactive). For the compound `Cc1ccc(N=Nc2c(O)ccc3cc(S(=O)(=O)O)ccc23)cc1`, the activity, negative = inhibition is 6.68% [at 11.4 µM] (inactive). Same read-out and setting: the same measure for `O=C1NC(=O)[C@@](Cc2ccccc2)(c2cccnc2)N1`: 27.6% [at 11.4 µM] (inactive); for `O=[N+]([O-])c1ccccc1N=Nc1c(O)[nH]c2ccc(S(=O)(=O)O)cc12`: -23.2% [at 11.4 µM] (inactive). Take `COc1ccc(S(=O)(=O)N2CC3C4C=CC(C4)C3C2)cc1` (stereo not drawn): the AC50 was 0.891 µM (active). On the same count and under the same terms, the same measure for `C=CCOC(=O)C1=C(C)NC(SCC(=O)OCC)=C(C#N)C1c1ccc(C)cc1` (stereo not drawn): 2.82 µM (active). For `O=S(=O)(NCc1cc(-c2ccc(Cl)cc2)no1)c1ccc(Cl)cc1`, the AC50 is 1.58 µM (active). Take `COc1ccc(N2C(=O)CCC(C(=O)O)C2c2ccc(F)cc2)cc1` (stereo not drawn): the “activity, negative = inhibition” value is 0.032% (inactive). Regarding `C#CCCCO/N=C1/C[C@@H](O)[C@@H](O)[C@@H]2[C@@H]3C(=O)N([C@@H](C)c4ccccc4)C(=O)[C@H]3CC[C@@H]12`, the activity, negative = inhibition was -27.9% [at 11.4 µM] (inactive).

For `O=C1c2ccccc2N[C@H](c2cc(Cl)cc(Cl)c2O)N1CCc1ccccn1`, the concentration at half-maximal activity (AC50) is 3.98 µM (active).

One may read the AC50 as the concentration at which the activity in the assay is half-maximal.
